Screening data (PubChem BioAssay)
SMN2 splice enh: qHTS Assay for Enhancers of SMN2 Splice Variant Expression | Potency, µM (top dose mostly 46.1 µM), inactives show at the highest dose activity change, positive = activation, actives largely listed as activators | HEK293 SMN2-luciferase splicing reporter, luminescence, 30-36 h | 2.8% of 210,000 active; further: % of control where 0% means no effect; nearly all actives have a fitted effect of over 55% in size
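qHTS luciferase splicing reporter: luminescence rises when SMN2 exon 7 is included in transfected HEK293 cells. Compound exposure lasted 30-36 h at 37C, with 4.5 mM final sodium butyrate as control, followed by a ONE-Glo read.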
ELG1 genotox: qHTS screen for small molecules that induce genotoxicity in human embryonic kidney (HEK293T) cells expressing luciferase-tagged ELG1. HEK293T ELG1-luciferase reporter, luminescence, 16 h. Potency, µM (top dose mostly 46 µM), without a hit: top-dose activity change, positive = activation, most hits filed as activators. 1.3% of 330,000 active. AID 504466, 2011; further: % of control where 0% means no effect; nearly all actives have a fitted effect of over 60% in size
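Cells (2,000/well) expressing the ELG1-luciferase fusion are dosed by pin tool and kept 16 hr at 37 °C, 5% CO2. Signal comes from ONE-Glo luciferase reagent after 30 min at room temperature.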
FLuc modulator: qHTS profiling assay for firefly luciferase inhibitor/activator using purifed enzyme and Km concentrations of substrates (counterscreen for miR-21 project) | Luciferin 4-monooxygenase (Photinus pyralis), P08659 | purified FLuc, Km substrates, luminescence inhibition | Potency, µM (top dose mostly 57.5 µM), for the others: at the highest dose activity change, negative = inhibition, most hits filed as inhibitors | 6.9% of 360,000 active | AID 588342, 2011;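 further: plate controls were vehicle for no effect and reference inhibitor for full effect; nearly all actives have a fitted effect of over 55% in size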
Target sequence (P08659 whole entry, looked up): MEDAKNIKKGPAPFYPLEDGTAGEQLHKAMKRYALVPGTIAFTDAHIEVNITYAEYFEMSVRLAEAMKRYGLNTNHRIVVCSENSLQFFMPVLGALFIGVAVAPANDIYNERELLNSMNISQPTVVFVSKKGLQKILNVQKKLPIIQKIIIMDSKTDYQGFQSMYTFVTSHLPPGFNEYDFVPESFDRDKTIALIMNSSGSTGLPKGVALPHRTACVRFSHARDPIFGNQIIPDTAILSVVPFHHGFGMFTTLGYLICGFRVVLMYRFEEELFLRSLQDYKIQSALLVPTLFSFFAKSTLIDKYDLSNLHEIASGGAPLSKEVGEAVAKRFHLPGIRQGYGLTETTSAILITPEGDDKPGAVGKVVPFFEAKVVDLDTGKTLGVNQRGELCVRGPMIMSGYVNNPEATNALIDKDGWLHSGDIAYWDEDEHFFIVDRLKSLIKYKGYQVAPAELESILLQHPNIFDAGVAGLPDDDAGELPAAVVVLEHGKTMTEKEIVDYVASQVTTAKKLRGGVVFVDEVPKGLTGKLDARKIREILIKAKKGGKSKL
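Purified P. pyralis luciferase, 10 nM final, with Km-level 10 uM D-luciferin and 10 uM ATP in 50 mM Tris acetate pH 7.5, 10 mM Mg acetate, 0.01% Tween-20, 0.05% BSA; 6-point qHTS titration about 60 µM downward; luminescence read.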
NPC1 promoter act: qHTS Assay for NPC1 Promoter Activators | Huh7 NPC1 promoter luciferase reporter, 24 h | Potency, µM (highest dose often 9.22 µM), for inactives: top-dose activation, usual class: activators | 2.4% of 320,000 active | AID 485313, 2010; further: % of control where 0% means no effect; nearly all actives have a fitted effect of over 60% in size
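Quantitative HTS used a cell-based reporter: Huh7 cells stably bearing the NPC1 promoter upstream of luciferase were treated with compounds for 24 h, and promoter activation was read as luminescence.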
Rab9 prom act: qHTS Assay for Rab9 Promoter Activators; Huh7 Rab9 promoter-luciferase reporter, luminescence, 24 h; 2.8% of 320,000 active; Potency, µM (titrated, usually from 9.22 µM), without a hit: top-dose activation, negative = inhibition, hits mostly activators; AID 485297, 2010; further: % of control where 0% means no effect; nearly all actives have a fitted effect of over 60% in size
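Using Huh7 cells stably transfected with Rab9 promoter–luciferase, compounds were incubated 24 h at 37 °C, 5% CO2; luciferase luminescence was read 10 min after reagent addition.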
ELG1 DNA repair: qHTS screen for small molecules that inhibit ELG1-dependent DNA repair in human embryonic kidney (HEK293T) cells expressing luciferase-tagged ELG1; 2.3% of 330,000 active; Potency, µM (titrated, usually from 46.1 µM), inactives show at the highest dose activity change, negative = inhibition, most hits filed as inhibitors; HEK293T ELG1-luciferase reporter, luminescence, 16 h; DNA damage induced by 5-fluorouridine; further: on the % scale 0 is the no-effect control and ±100 the full control effect; nearly all actives have a fitted effect of over 55% in size
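Luminescence from the luciferase reporter, measured 30 min after ONE-Glo reagent at room temperature, was the read-out. Beforehand, 2,000 cells per well were exposed for 16 hr at 37 °C to 5-fluorouridine together with compound or vehicle.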
Starred values were filed as active, the others as inactive; ? = inconclusive; / = no result given; [ ] = dose if it differs, or a comment. Rows were chosen to be rich in hits. Some 9.4% of all compounds tested hit in one or more screens of this group. The call rests on the fitted dose curve; in most records, active means well fitted curve in the direction sought with a large enough effect; inconclusive means small, poorly fitted or top-dose-only effect, or another doubt; inactive means no such curve, though single readings can be large; an effect the other way counts as inactive or inconclusive. Potency means the concentration at half of the fitted maximal effect.

SMILES	SMN2 splice enh	ELG1 genotox	FLuc modulator	NPC1 promoter act	Rab9 prom act	ELG1 DNA repair
Cc1ccc(-c2nc(C)c(C(=O)O)s2)cc1	/	?	4.8µM*	-14%	?	?
CN(c1cccc(NC(=O)CN(c2ccc(Cl)c(Cl)c2)S(=O)(=O)c2ccccc2)c1)S(C)(=O)=O	-13%	-10%	?	0%	-2%	16µM*
O=C(CNc1cccc(Cl)c1)c1ccc(Cl)cc1	-5%	5%	?	3%	-1%	?
CCN1CCCC1Cn1c(-c2ccccc2)nc2c(NC3CCCCC3)nc(C)nc21 (stereo unspecified)	-22%	/	/	/	/	/
C=CCCC(=O)Nc1nc(C)c(-c2csc(Nc3cc(OC)ccc3OC)n2)s1	-43%	-7%	-18%	-29%	-12%	7.3µM*
CC(=O)c1c(C)[nH]c(C(=O)COC(=O)CCSc2ccccc2)c1C	-13%	0%	4%	-1%	-1%	-9%
N#C/C(=C\c1ccncc1)c1nc2ccccc2[nH]1	17%	0%	?	4%	-2%	14%
COc1ccc(NC(=O)CCOc2ccccc2)cc1	?	?	17µM*	3.2µM*	4.5µM*	?
CC(=O)N1N=C(c2cccc(Cl)c2)OC1c1ccc(C(C)C)cc1 (stereo unspecified)	4%	18µM*	24µM*	17%	23%	?
CCOc1ccc(CCNC(=O)c2c(C)oc3ncnc(N4CCOCC4)c23)cc1	/	/	5%	/	/	/
C=CCNC(=O)c1ccc(-c2cccc([N+](=O)[O-])c2)o1	22µM*	?	?	?	?	?
CC(=O)c1ccccc1NC(=O)COC(=O)c1cc2ccccc2[nH]1	/	1%	-1%	8%	0%	-22%
Clc1ccccc1OCCCOc1cccc2cccnc12	/	?	7.6µM*	?	?	?
COc1cc(CN(C(=O)c2cc3ccccc3oc2=O)C2CCS(=O)(=O)C2)cc(OC)c1OC (stereo unspecified)	2%	3%	-17%	-1%	0%	8%
CCCCCCn1c(/C=C/c2ccccc2)nc2ccccc21	-82%	/	3µM*	/	/	/
CCOC(=O)c1ccc(NC(=O)CC2Nc3ccccc3NC2=O)cc1 (stereo unspecified)	-16%	/	5%	/	/	/
Cc1cc(C)cc(N2CC(c3nc(-c4ccccc4C)no3)CC2=O)c1 (stereo unspecified)	/	/	-8%	/	/	/
Cc1ccc(C)c(Cn2nnc3c(=O)[nH]c(C4CCN(S(=O)(=O)c5ccc(S(=O)(=O)N(C)C)cc5)CC4)nc32)c1	/	-7%	-2%	-3%	3%	-17%
CCCC(=O)Nc1nc(C)c(-c2csc(Nc3ccccc3OC)n2)s1	-24%	0%	?	-4%	-7%	23µM*
O=C(CSc1ncccn1)N/N=C/c1ccc2c(c1)OCO2	/	?	11µM*	26%	?	?
CCC(Sc1nc2cc(OC)c(OC)cc2c(=O)n1CCc1ccc(OC)c(OC)c1)C(=O)NCCOC (stereo unspecified)	5%	-12%	2%	-1%	0%	18µM*
CC(OC(=O)C1CC1)C(=O)Nc1cc(C(F)(F)F)ccc1Cl (stereo unspecified)	-3%	0%	4%	0%	1%	10%
COc1ccc(C(=O)Nc2cccc(/C=C/c3nc4ccccc4c(=O)[nH]3)c2)cc1	/	-4%	?	27%	3.2µM*	?
O=C(CSc1nnc(SCc2ccccc2)s1)N/N=C/c1ccc(Cl)cc1Cl	7%	5%	0%	1%	-3%	?
CCc1ccc(NCc2cc3ccc(OC)cc3n(CC(=O)Nc3ccc(F)cc3F)c2=O)cc1	/	/	6%	/	/	/
SMILES	SMN2 splice enh	ELG1 genotox	FLuc modulator	NPC1 promoter act	Rab9 prom act	ELG1 DNA repair
CCCn1nnc(NC(=O)c2sc3ccccc3c2Cl)n1	?	9.2µM*	27µM*	?	3.2µM*	?
Cc1cccc(-c2nc(C#N)c(NC3CCCCC3)o2)c1	10µM*	?	7.6µM*	2.5µM*	1.8µM*	?
CSc1ccc(/C=C/C(=O)c2ccc(NC(=O)C(C)C)cc2)cc1	-14%	-2%	9.5µM*	-2%	-10%	-5%
Cc1cc(C)c2c(=O)c3c(oc2c1)C(=O)N(Cc1ccc(F)cc1)C3c1cccc(O)c1 (stereo unspecified)	-8%	/	-8%	/	/	/
COc1ccccc1CNC(=O)c1ccc(N2CCCC2)c(NC(=O)NCc2ccc(F)cc2)c1	/	/	0%	/	/	/
CSc1cccc(NC(=O)Nc2ccccc2C(N)=O)c1	/	2%	11µM*	-5%	3%	-4%
CCN(Cc1ccccc1)C(=O)Cn1c(=O)n(-c2cccc(C)c2)c(=O)c2c1c1cc(C)ccc1n2C	/	/	0%	/	/	/
COc1ccc(CNC(=O)CN2C(=O)CSc3ccc(S(=O)(=O)N4CCCC4)cc32)cc1	/	/	1%	/	/	/
COCc1cc(=O)n2[nH]c(-c3cccc(Br)c3)cc2n1	?	11µM*	?	29%	22%	?
CCCOc1ccc(C2C(=O)N(C3CCC(C)CC3)CC(=O)N2Cc2cccc(OC)c2)cc1OC (stereo unspecified)	/	/	-2%	/	/	/
CCOc1ccccc1C(=O)Nc1cc2c(cc1N1CCOCC1)n(C)c(=O)n2C	7%	/	-5%	/	/	/
O=C1/C(=C/c2ccc3c(c2)OCO3)Oc2cc(OCC(=O)N3CCC[C@H]3C(=O)O)ccc21	/	-2%	0.54µM*	2%	-1%	18%
COC(=O)c1cc(-c2cccc(OC)c2)on1	-11%	2%	12µM*	-2%	-3%	-14%
Cc1ccc2[nH]c(=O)c3cc(C(=O)NCc4cccc(Cl)c4)sc3c2c1	-1%	/	1%	/	/	/
